Test results taken from PubChem BioAssay.
The source made the active and inactive calls. Unless noted, no rule for the calls is given here.

Experiments:
[1] = anti-His antibody binders, primary screen, artefact control for SMM control protein annotation, biochemical, small-molecule microarray, 635 nm fluorescence (AID 1128); conditions: anti-His Alexa647 antibody binding, higher = more signal;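 also: score merges feature fluorescence with signal-to-noise for each printed compound spot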
[2] = system: Human papillomavirus type 1a E7 protein (residues 1-88); test: HPV1a E7 small-molecule binders, primary screen, biochemical, small-molecule microarray, residues 1-88, 635 nm (AID 1129); conditions: small-molecule microarray binding, fluorescence 635 nm; higher = more signal
[3] = target: Focal adhesion kinase 1 (Homo sapiens) (UniProt Q05397); test: small-molecule microarray binders of FAK, primary screen, biochemical, 635/667 nm fluorescence, BSA, DTT (AID 1130); conditions: PTK2 binding, 635 nm fluorescence, higher = more signal;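 also: composite of spot emission at 667 nm and signal to noise over triplicate slides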
Sequence of Focal adhesion kinase 1 (Homo sapiens) (Q05397 whole entry, looked up): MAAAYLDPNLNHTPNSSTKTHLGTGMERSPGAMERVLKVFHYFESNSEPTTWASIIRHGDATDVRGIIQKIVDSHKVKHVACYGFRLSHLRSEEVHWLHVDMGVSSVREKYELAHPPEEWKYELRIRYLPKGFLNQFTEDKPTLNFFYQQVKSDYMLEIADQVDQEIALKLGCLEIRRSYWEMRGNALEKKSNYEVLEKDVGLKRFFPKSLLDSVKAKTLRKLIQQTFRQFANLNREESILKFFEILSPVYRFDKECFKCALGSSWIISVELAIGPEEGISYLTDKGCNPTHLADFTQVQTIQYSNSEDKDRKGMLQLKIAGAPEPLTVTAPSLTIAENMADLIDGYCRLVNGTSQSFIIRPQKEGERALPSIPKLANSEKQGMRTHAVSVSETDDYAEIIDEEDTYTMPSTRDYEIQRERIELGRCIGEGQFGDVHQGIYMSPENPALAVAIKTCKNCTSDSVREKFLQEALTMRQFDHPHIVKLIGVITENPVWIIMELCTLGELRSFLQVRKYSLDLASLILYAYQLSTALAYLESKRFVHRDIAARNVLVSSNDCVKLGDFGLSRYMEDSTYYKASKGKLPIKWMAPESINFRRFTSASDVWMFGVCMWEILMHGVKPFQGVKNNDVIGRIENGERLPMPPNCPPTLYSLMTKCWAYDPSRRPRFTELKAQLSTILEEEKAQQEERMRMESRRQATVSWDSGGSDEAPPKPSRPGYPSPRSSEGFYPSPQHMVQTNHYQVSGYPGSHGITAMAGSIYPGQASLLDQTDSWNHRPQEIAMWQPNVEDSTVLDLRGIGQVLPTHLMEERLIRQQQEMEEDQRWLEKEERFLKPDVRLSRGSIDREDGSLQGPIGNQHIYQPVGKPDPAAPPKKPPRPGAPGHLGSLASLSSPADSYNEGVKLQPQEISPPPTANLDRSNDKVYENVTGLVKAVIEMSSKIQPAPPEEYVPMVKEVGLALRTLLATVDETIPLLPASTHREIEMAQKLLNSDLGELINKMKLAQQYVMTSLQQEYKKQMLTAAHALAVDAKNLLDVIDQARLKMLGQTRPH

[4] = system: Fibrinogen (Alexa647-labelled); test: fibrinogen binders on compound microarrays, profiling panel, artefact control for SMM control-protein annotation, biochemical, small-molecule microarray, 635/667 nm fluorescence (AID 1131); conditions: fibrinogen-A647 binding fluorescence, higher = more signal;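 also: z-score merges 667 nm fluorescence with per-spot signal-to-noise over triplicate slides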
[5] = target: Follistatin (Homo sapiens) (UniProt P19883); test: follistatin binders on small-molecule microarrays, primary screen, biochemical, small-molecule microarray, 635/667 nm fluorescence (AID 1132); conditions: FST binding, 635 nm fluorescence, higher = more signal
Sequence of Follistatin (Homo sapiens) (P19883 whole entry, looked up): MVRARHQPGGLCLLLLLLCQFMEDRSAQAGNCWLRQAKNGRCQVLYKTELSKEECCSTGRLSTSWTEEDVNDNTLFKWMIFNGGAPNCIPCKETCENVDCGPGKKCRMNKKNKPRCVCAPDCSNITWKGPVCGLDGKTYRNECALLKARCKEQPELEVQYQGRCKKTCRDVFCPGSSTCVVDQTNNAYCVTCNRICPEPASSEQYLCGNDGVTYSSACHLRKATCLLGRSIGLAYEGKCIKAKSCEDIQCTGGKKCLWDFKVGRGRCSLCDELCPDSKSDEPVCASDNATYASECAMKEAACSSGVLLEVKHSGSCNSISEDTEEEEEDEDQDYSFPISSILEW

[6] = target: Fibroblast growth factor 2 (Homo sapiens) (UniProt P09038); test: FGF2 binders on small-molecule microarrays, primary screen, biochemical, small-molecule microarray, 635/667 nm fluorescence (AID 1133); conditions: small-molecule microarray binding, FGF2, fluorescence 635/667; higher = more signal
Sequence of Fibroblast growth factor 2 (Homo sapiens) (P09038 whole entry, looked up): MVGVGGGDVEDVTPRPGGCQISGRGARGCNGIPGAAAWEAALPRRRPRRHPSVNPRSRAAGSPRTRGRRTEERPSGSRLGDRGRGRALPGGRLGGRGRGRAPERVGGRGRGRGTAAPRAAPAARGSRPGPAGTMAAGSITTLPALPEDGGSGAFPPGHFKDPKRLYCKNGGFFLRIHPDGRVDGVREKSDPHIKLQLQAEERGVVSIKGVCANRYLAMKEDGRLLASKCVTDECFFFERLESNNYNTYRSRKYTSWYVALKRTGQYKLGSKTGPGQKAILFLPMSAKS

[7] = mitochondrial membrane potential change in A549 cells, profiling panel, cell-based, JC-1 fluorescence, basal, 24 h, 100 nL (AID 1138); conditions: higher = more signal;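 also: A549 lung adenocarcinoma cells under basal conditions with no added stimulus; test concentration not given here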
Lefty1 = Lefty1 binders on small-molecule microarrays, primary screen, biochemical, small-molecule microarray, 635/667 nm fluorescence (AID 1139); conditions: small-molecule microarray binding, fluorescence 635/667; higher = more signal
[8] = system: wheat germ agglutinin (Triticum aestivum), Alexa647-labelled; test: wheat germ agglutinin binders on compound microarrays, profiling panel, artefact control for SMM control-protein annotation, biochemical, small-molecule microarray, 635/667 nm fluorescence (AID 1140); conditions: WGA-A647 binding, 635 nm fluorescence, higher = more signal;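 also: score merges 667 nm feature emission with signal to noise over triplicate slides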
[9] = target: Luciferin 4-monooxygenase (Photinus pyralis) (UniProt P08659); test: firefly luciferase enzyme inhibitors, primary screen, biochemical, luminescence, purified enzyme, 2006 set (AID 1141); conditions: SteadyGlo luminescence, 30 min, higher = more signal, called active from +8 up or from −8 down;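 also: cell-free assay with purified firefly luciferase at 100 ng per well in PBS; test concentration not given here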
Sequence of Luciferin 4-monooxygenase (Photinus pyralis) (P08659 whole entry, looked up): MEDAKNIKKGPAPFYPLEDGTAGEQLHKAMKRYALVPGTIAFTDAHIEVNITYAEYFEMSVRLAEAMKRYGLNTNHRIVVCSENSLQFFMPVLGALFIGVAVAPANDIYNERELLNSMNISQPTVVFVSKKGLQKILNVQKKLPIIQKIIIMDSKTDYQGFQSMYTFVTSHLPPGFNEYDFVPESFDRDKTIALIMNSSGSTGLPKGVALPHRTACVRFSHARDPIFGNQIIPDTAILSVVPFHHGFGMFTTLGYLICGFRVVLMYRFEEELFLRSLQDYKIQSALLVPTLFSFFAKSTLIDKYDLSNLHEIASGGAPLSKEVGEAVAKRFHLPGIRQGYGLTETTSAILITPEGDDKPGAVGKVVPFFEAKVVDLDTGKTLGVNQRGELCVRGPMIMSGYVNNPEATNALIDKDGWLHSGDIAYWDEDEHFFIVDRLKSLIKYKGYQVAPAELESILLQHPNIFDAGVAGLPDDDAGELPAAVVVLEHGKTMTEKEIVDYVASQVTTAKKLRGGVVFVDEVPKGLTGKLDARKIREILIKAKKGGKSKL

[10] = system: Wnt5a (protein binding on small-molecule microarray); test: Wnt5a binders on small-molecule microarray, primary screen, biophysical, 635/667 nm fluorescence (AID 1142); conditions: 635 nm fluorescence, higher = more signal;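 also: fluorescence read at 667 nm with signal to noise per printed feature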
[11] = cell viability in Huh7 cells, primary screen, cytotoxicity control for HCV replication inhibitor project, CellTiter-Glo luminescence, basal, 48 h (AID 1143); conditions: Huh7 HCV replicon, higher = more signal, called active from +8 up or from −8 down;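 also: Huh7 hepatoma cells carrying a hepatitis C replication reporter with no stimulus; test concentration not given here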
[12] = P. aeruginosa biofilm formation inhibitors, primary screen, PAO1 strain, BacTiter-Glo luminescence, LB-PBS (AID 1144); conditions: 12 h, higher = more signal
[13] = CREB reporter modulators without forskolin, primary screen, cell-based, PC12, CRE-LacZ reporter, unstimulated (AID 1145); conditions: no forskolin, luminescence, 4.5 h, higher = more signal, called active from +8 up or from −8 down
[14] = CREB reporter modulators under forskolin, primary screen, cell-based, PC12, CRE-LacZ reporter, forskolin-stimulated (AID 1146); conditions: luminescence, 4.5 h, higher = more signal, called active from +8 up or from −8 down;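 also: PC12 cells with 6xCRE LacZ reporter stimulated by forskolin 10 µM; beta-galactosidase reporter signal reflecting CREB driven transcription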
[15] = target: Streptavidin (Streptomyces avidinii) (UniProt P22629); test: streptavidin binders on small-molecule microarray, primary screen, artefact control for SMM compound annotation, biophysical, 635/667 nm fluorescence (AID 1147); conditions: streptavidin binding, higher = more signal;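 also: signal reflects streptavidin binding to arrayed compounds as a control protein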
Sequence of Streptavidin (Streptomyces avidinii) (P22629 whole entry, looked up): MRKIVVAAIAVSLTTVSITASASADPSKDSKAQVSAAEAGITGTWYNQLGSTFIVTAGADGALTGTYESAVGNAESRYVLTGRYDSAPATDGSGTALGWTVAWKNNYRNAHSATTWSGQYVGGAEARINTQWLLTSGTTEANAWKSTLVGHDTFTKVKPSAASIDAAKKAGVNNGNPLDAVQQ

[16] = small-molecule binders of probe aInhba, primary screen, biochemical, small-molecule microarray, 635/667 nm fluorescence (AID 1148); conditions: higher = more signal;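 also: score merges 667nm spot fluorescence with signal-to-noise for antibody binding to printed compounds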
Torsin-1A (Homo sapiens) [17] = target: Torsin-1A (Homo sapiens) (UniProt O14656); test: torsin A binders from cell lysate, primary screen, small-molecule microarray, wild-type, 635/667 nm (AID 1149); conditions: COS7 hTOR1A-WT lysate, 635 nm fluorescence, higher = more signal
Sequence of Torsin-1A (Homo sapiens) (O14656 whole entry, looked up): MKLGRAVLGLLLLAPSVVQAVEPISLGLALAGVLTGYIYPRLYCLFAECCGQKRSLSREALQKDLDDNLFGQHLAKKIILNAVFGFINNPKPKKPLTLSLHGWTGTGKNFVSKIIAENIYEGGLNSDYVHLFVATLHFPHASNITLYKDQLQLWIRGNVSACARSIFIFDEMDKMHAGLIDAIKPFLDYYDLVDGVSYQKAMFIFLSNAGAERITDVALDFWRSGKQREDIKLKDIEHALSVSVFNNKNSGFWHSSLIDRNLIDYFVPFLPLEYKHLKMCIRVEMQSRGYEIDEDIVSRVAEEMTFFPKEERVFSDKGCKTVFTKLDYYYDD

Torsin-1A (Homo sapiens) [18] = target: Torsin-1A (Homo sapiens) (UniProt O14656); test: small-molecule binders of mutant TOR1A in lysate, primary screen, cell lysate, small-molecule microarray, COS7 lysate, 635/667 nm fluorescence (AID 1150); conditions: COS7 hTOR1A mutant lysate, 635 nm fluorescence, higher = more signal;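 also: score pools 667 nm emission and signal to noise measuring lysate protein binding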
[19] = system: Sonic hedgehog protein (Shh); test: small-molecule binders of Shh protein, primary screen, biochemical, small-molecule microarray, 635/667 nm fluorescence (AID 1151); conditions: small-molecule microarray binding, 635 nm fluorescence; higher = more signal;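 also: Shh protein binding to compounds spotted on small-molecule microarray slides; score combines spot fluorescence intensity with signal-to-noise across triplicate slides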

Row | SMILES | composite z-score [1] | composite z-score [2] | composite z-score [3] | composite z-score [4] | composite z-score [5] | composite z-score [6] | z-score [7] | composite z-score (Lefty1) | composite z-score [8] | z-score [9] | composite z-score [10] | z-score [11] | z-score [12] | z-score [13] | z-score [14] | composite z-score [15] | composite z-score [16] | composite z-score (Torsin-1A (Homo sapiens) [17]) | composite z-score (Torsin-1A (Homo sapiens) [18]) | composite z-score [19]
1 | Cc1ccc(S[C@]2(C(=O)NCCN3CCOCC3)CC(=O)N(C3CCCCC3)[C@@H]2c2ccc(CO)cc2I)cc1 | 0.893 | 1.2 | 1.14 | 0.926 | 0.972 | 0.236 | 1.23 | 1.21 | 0.977 | 0.827 (inactive) | 0.328 | -2.19 (inactive) | -0.435 (inactive) | -0.231 (inactive) | 0.341 (inactive) | 1.24 | -0.117 | 0.383 | 1.15 | 1.94
2 | O=C1O[C@@H](c2ccccc2)[C@@H](c2ccccc2)N2[C@@H](c3ccc(O)cc3)[C@]3(C(=O)Nc4ccc(C#CC5=CCCCC5)cc43)[C@@H](C(=O)N3CCCCCCC3)[C@H]12 | 1.22 | 1.06 | 0.277 | 0.836 | 1.4 | 1.19 | 1.26 | 1.29 | 1.32 | -3.18 (inactive) | 0.0888 | -4.91 (inactive) | -0.815 (inactive) | 0.155 (inactive) | -0.782 (inactive) | 1.1 | 1.04 | 1.12 | 0.772 | 1.95
